Rows were chosen to be rich in hits. Some 2.4% of all compounds tested hit in one or more screens of this group.
PHOSPHO1 inh – PHOSPHO1 (human) inhibition; recombinant PHOSPHO1, absorbance phosphatase assay; inhibition, % at 13.3 µM; actives 1.1% (n = 290,000); in the data active = inhibition above about 60%
Target sequence (Q8TCT1 whole entry, looked up): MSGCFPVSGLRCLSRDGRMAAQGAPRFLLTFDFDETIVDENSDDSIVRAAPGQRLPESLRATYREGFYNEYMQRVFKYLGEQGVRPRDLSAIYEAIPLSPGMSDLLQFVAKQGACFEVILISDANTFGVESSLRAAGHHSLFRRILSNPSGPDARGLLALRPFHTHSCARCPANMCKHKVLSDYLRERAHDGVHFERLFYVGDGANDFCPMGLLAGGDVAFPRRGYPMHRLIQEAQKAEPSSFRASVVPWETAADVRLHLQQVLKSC
MLLE-PAM2 inh – blocks PAM2 peptide binding to the PABP1 MLLE domain; P11940; GST-MLLE / FITC-PAM2 fluorescence polarization; inhibition, % at 20 µM; actives 0.36% (n = 360,000); in the data active = inhibition above about 35%, passing the limit was not always enough;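 also: plate controls were DMSO wells with GST-MLLE for no effect and wells lacking GST-MLLE protein for full effect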
eIF4H inh – inhibitors of RNA binding by human eIF4H; Q15056; eIF4H fluorescence polarization binding assay; inhibition, % at 35 µM; actives 0.94% (n = 290,000);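 also: calls also rest on retests at 20 µM and on dose response follow-up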
PABP FP inh – PABP-poly(A) binding inhibition; P11940; PABP-poly(A) RNA binding, fluorescence polarization; calls only at 35 µM; actives 1% (n = 290,000); AID 2014;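 also: calls also rest on retests at 20 µM and on dose response follow-up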
HMGR II inh – E. faecalis class II HMG-CoA reductase inhibition | purified E. faecalis HMGR, NADPH absorbance 340 nm kinetic | inhibition, % at 10 µM | actives 0.41% (n = 190,000) | AID 1066;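 active = inhibition above a set limit, the median over all tested compounds plus 3 SD, cut at about 9.5% in these data; inconclusive = no clear call, values can overlap the other calls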;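 also: enzyme runs in reverse so mevalonate oxidation gives rising NADPH absorbance; 0% = complete reaction with DMSO and 100% = background rate lacking mevalonate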
An asterisk follows results filed as active; i = inactive; ? = inconclusive; nt = no result given; + = active, no number. Unless noted, no rule for the calls is given here.

SMILES	PHOSPHO1 inh	MLLE-PAM2 inh	eIF4H inh	PABP FP inh	HMGR II inh
CCOc1ccccc1CNC(=O)c1cc2occc2n1C	-10	2	?	+	-5
NCCCC[C@H]1NC(=O)[C@H](CCC(=O)O)NC(=O)c2cc([N+](=O)[O-])cc(I)c2OCC[C@@H](C(N)=O)NC1=O	-1	nt	23	i	-5
Cn1c(=O)[nH]c(=O)c2c1nc(N1CCCCC1)n2CCCSc1nnnn1-c1ccccc1	-2	11	+	+	3
CCCCNC(=O)c1ccc(Cn2c(=S)[nH]c3c([nH]c4ccc(OC)cc43)c2=O)cc1	-8	-95	-8	i	2
CCC(C)c1ccccc1NC(=O)COC(=O)C1=COCCO1 (configuration not stated)	23	-7	6	i	-14
Cc1ccc(-c2csc(N)n2)s1	71*	22	5	i	3
CCOc1cc(C(=O)CCC(=O)OCC(=O)Nc2ccc(F)cc2)ccc1O	nt	0	nt	nt	nt
O=C(Nc1ccccc1Cl)Oc1ccc(-c2ccccc2)cc1	30	-8	-7	i	nt
COC(=O)c1ccc(CSc2nc3c(cnn3-c3ccc(C)cc3)c(=O)[nH]2)o1	-14	-3	-1	i	-6
CC1CC(C)(C)CC2(C1)NC(=S)N(c1ccccc1)N2 (configuration not stated)	98*	-14	5	i	-2
CC(=O)c1sc(NCc2ccc(C)cc2)nc1C	28	-1	5	i	nt
COc1ccc(-n2cc(-c3ccccc3)[nH]c2=S)cc1	-6	23	-9	i	1
Cc1ccc(C)n1-c1sccc1C(=O)O	52	45*	107	i	5
Cc1cc(C(=O)CSc2nc3ccccc3c(=O)n2C)c(C)n1CC1CCCO1 (configuration not stated)	12	nt	10	i	1
COc1cccc(/C=C/C(=O)c2c(O)cc(C)oc2=O)c1O	0	5	-10	i	-3
Cc1nn(C)cc1S(=O)(=O)N1CCN(Cc2ccccc2Cl)CC1	27	-18	-3	i	9
COc1ccc(Cl)cc1NC(=O)CN(C)C(C)C(=O)NCC1CCCCC1 (configuration not stated)	9	3	2	i	-6
COc1cccc(NC(=O)C(c2ccccc2)N2CCCCC2)c1 (configuration not stated)	-23	-5	8.5*	+	0
COc1ccc2nc(-c3ccco3)c(-c3ccco3)nc2c1	40	40*	98*	+	-1
O=C(Nc1ccc(-n2nncc2-c2ccco2)cc1)c1cccc(F)c1	14	11	-20	i	-4
Cn1c(=O)c2[nH]c(COc3ccccc3)nc2n(C)c1=O	nt	63*	nt	nt	nt
Oc1cccc(Nc2c3ccccc3nc3ccccc23)c1	61*	16	?	?	nt
CCN(CC)C(=O)C1=C(C)N(Cc2ccc(C(C)(C)C)cc2)C(=O)C(CC(=O)NC2CC2)C1 (configuration not stated)	nt	4	nt	nt	nt
CC(=O)Nc1ccc(SC[C@H](Cc2ccccc2)N2CCN(CCc3ccccc3)CCC2=O)cc1	13	30	-4	i	nt
CN1CCN(C2=C(Cl)C(=O)N(CCc3ccccc3)C2=O)CC1	-15	51*	?	i	2
SMILES	PHOSPHO1 inh	MLLE-PAM2 inh	eIF4H inh	PABP FP inh	HMGR II inh
Cc1ccccc1C(=O)NC1CCN(CC(=O)NC2CCCCC2)CC1	6	3	-7	i	nt
O=C(Cc1cccc(NC(=O)C2CCN(C(=O)CCc3ccccc3)CC2)c1)Nc1cccc(C(=O)N2CCCCC2)c1	nt	7	nt	nt	nt
COc1oc(-c2ccc(Cl)cc2)nc1C(F)(F)F	-1	17	16	i	21*
CCOc1ccc2c(c1)n([O-])c1c([n+]2=O)CCCC1	6	43*	-3	i	-3
Cc1ccc(NCC(=O)c2ccccc2)cc1Cl	6	15	-7	i	-2
CC(=O)c1ccc(S(=O)(=O)Nc2cccc(-n3cnnn3)c2)cc1	55	0	98*	+	nt
Cc1c(CCC(=O)NCCCCCC(=O)O)c(=O)oc2cc3occ(-c4ccccc4)c3cc12	15	12	72*	+	nt
CCOC(=O)C1=C(c2ccccc2)N=c2s/c(=C\c3ccco3)c(=O)n2C1c1cccs1 (configuration not stated)	-10	-97	75	i	-5
O=C(CSc1ccc2nnc(-c3cccnc3)n2n1)NCc1ccco1	5	13	0	i	-2
CNC[C@@H]1Oc2cc(Br)ccc2S(=O)(=O)N([C@@H](C)CO)C[C@@H]1C	nt	-7	nt	nt	nt
O=[N+]([O-])c1ccc(S(=O)(=O)Nc2ccc3c(c2)OCCO3)cc1	-2	41*	-2	i	nt
COc1cccc(NC(=O)C(=O)N/N=C/c2cc(C)n(-c3ccc(Cl)c(Cl)c3)c2C)c1	-9	-8	-3	i	-1
C/C(=N\NC(=O)c1cc(-c2ccco2)nc2ccccc12)c1cccnc1	23	0	82*	+	0
C[C@@H]1COC(=O)[C@H](Cc2ccc(F)cc2)CC/C=C\C[C@@H](CC(=O)NCCO)C(=O)N1	nt	-39	nt	nt	nt
O=C(COC(=O)CC1CCCC1)Nc1ccccc1[N+](=O)[O-]	nt	8	nt	nt	nt
COc1ccc(N=c2ssnc2Cl)cc1	77*	26	2	i	16*
CC1CN(C(=O)C2CCCCC2)C(C)CN1C(=O)C1CCCCC1 (configuration not stated)	-2	2	-1	i	-1
Cc1ccc(C(=O)N/N=C/c2cccc(OC(=O)/C=C/c3ccco3)c2)cn1	22	2	86*	i	1
Nc1c(C(=O)c2ccc(Cl)cc2)sc2nsc(SCCN3CCOCC3)c12	63*	-70	33	i	nt
COc1ccc(NC(=S)N/N=C/c2ccc(F)cc2)cc1OC	5	45*	-6	i	-4
CCOC(=O)c1c(/N=C/N(C)C)sc(/C=N/Nc2ccccc2)c1-c1ccccc1	-2	-53	-5	i	-6
CCOC(=O)CSc1ccc2nnc(-c3cccnc3)n2n1	29	15	-2	i	-2
Cc1ccc(S(=O)(=O)N(CC(=O)Nc2ccc(C(N)=O)cc2)C(=O)N2CCN(C)CC2)cc1	nt	-10	nt	nt	nt
O=C(NNC(=S)Nc1cccc2ccccc12)c1cccc(Br)c1	64*	20	19	i	2
COc1ccc(C(=O)NC(C)CCn2cccn2)cc1OC1CCN(C(C)C)CC1 (configuration not stated)	51	-8	13	i	nt
CCOC(=O)/C(C#N)=C/c1ccc(SC)cc1	-10	4	2	i	14*
C=CCN(CC=C)C(=S)NC(=O)c1ccc(OC)c(Br)c1	7	44*	3	i	-1
CCOc1ccccc1C=NNC(=O)C1CC1	nt	0	nt	nt	nt
CN(C)c1cc(-c2cccc(C(F)(F)F)c2)oc(=O)c1Cl	nt	-4	nt	nt	nt
O=C(/C=C/c1ccco1)N1CCN(c2ncccn2)CC1	-6	68*	44	i	0

Compound activity from PubChem.
